Screening results from PubChem BioAssay.
Compounds with a hit are over-represented: about 12% of the library has one in this group of screens.
G9a block = inhibitors of human histone lysine methyltransferase G9a; Q96KQ7; G9a H3K9 monomethylation, AlphaScreen, 2 h; Potency, µM (highest dose often 102 µM), for the others: at the top dose activity, negative = inhibition, actives largely listed as inhibitors; 350,000 tested, 8.8% active; AID 504332; also: % is scaled to controls: 0 for no effect and ±100 for the full control effect; nearly all actives have a fitted effect of over 75% in size
Target sequence (Q96KQ7 913-1193 limits assumed): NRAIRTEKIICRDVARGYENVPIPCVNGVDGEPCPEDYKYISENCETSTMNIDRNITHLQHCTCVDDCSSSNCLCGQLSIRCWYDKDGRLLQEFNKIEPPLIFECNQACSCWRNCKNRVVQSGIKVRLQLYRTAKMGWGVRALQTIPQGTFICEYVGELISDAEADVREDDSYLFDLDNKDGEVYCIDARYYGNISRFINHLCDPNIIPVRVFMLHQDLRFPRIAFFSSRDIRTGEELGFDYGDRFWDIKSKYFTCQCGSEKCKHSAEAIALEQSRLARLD
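G9a (20 nM) was preincubated 15 min with compound, then reacted 2 h at room temperature with 500 nM biotin-H3K9 peptide and 20 µM SAM. Monomethyl-H3K9 detected by AlphaScreen using anti-H3K9me1 antibody.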
Sfp PPTase inh = inhibitors of Bacillus subtilis Sfp phosphopantetheinyl transferase; Biochemical Sfp PPTase activity, qHTS; Potency, µM, without a hit: largest response in the series, negative = inhibition, hits mostly inhibitors; AID 1490; 310,000 tested, 3.5% active;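 also: the enzyme is Sfp with the accession as filed and its product quenches rhodamine fluorescence; 0% = enzyme reaction without inhibitor and -100% = no enzyme wells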
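After 15 min at room temperature with compound, 15 nM Sfp received 5 uM rhodamine-CoA plus 12.5 uM BHQ-2-ybbR (50 mM Hepes pH 7.6, 10 mM MgCl2). Rate came from the fluorescence difference over 30 min, ex 525/em 598 nm.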
HP1b chromo inh = inhibitors of HP1-beta chromodomain binding to methylated histone tails | AID 540317 | 390,000 tested, 0.56% active | AlphaScreen HP1-beta / biotin-H3K9me3 peptide binding | Potency, µM (highest dose often 114 µM), for the others: at the top dose activity change, negative = inhibition, most hits filed as inhibitors; also: nearly all actives have a fitted effect of over 70% in size
Target sequence (P83916 whole entry, looked up): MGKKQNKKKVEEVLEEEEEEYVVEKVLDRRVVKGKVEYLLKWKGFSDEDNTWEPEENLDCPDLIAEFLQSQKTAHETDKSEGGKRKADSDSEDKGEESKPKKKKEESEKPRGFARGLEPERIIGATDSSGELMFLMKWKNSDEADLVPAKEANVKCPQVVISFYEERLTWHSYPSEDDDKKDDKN
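HP1-beta protein (50 nM final) preincubated 30 min at room temperature with biotinylated H3(1-18)K9me3 peptide (50 nM) in PBS pH 7.4, 0.01% Tween-20, then compound added for 30 min. AlphaScreen streptavidin donor/nickel chelate acceptor beads (10 ug/mL final), 30 min dark, luminescence read.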
PLK1 PBD block = PLK1 (human) polo-box domain binding inhibition; P53350; Plk1 PBD binding of FITC phosphopeptide, fluorescence polarization; Potency, µM, without a hit: max response, negative = inhibition, most hits filed as inhibitors; 360,000 tested, 2.8% active; AID 720504; also: series mostly up to about 57 µM; % is scaled to controls: 0 for no effect and ±100 for the full control effect; nearly all actives have a fitted effect of over 65% in size
JMJD2A Tudor = inhibitors of human JMJD2A Tudor domain; AID 504339; AlphaScreen JMJD2A-Tudor / H3K4me3 peptide binding; 390,000 tested, 4.4% active; O75164; Potency, µM (titrated, usually from 114 µM), without a hit: at the highest dose activity change, negative = inhibition, usual class: inhibitors; also: % is scaled to controls: 0 for no effect and ±100 for the full control effect; nearly all actives have a fitted effect of over 50% in size
BAZ2B inh = blocks human BAZ2B. Q9UIF8. AlphaScreen BAZ2B-H3K14Ac peptide displacement. Potency, µM (series often up to 114 µM), inactives show at the top dose activity change, negative = inhibition, usual class: inhibitors. 360,000 tested, 4.4% active. AID 504333; also: % is scaled to controls: 0 for no effect and ±100 for the full control effect; nearly all actives have a fitted effect of over 60% in size
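Compounds, titrated to a top concentration of 110 uM, were incubated 30 min at room temperature with preformed BAZ2B/acetyl-K14 H3 peptide complex (50 nM each). Proximity signal was measured by AlphaScreen after 20 min with beads.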
The depositor's hits bear a star; ! = a repeat was not active; [ ] = another dose, or the depositor's remark. Calls follow the shape of the dose curve; as a rule, active = well fitted curve in the direction sought with a large enough effect; inconclusive = small, poorly fitted or top-dose-only effect, or another doubt; inactive = no such curve, though single readings can be large; an effect the other way counts as inactive or inconclusive. Potency is read from the fitted curve at half-maximal effect.

What do the screens show for `Cc1ccc(S(=O)(=O)N2C(=O)CCC2C(=O)O/N=C(\N)c2cccc([N+](=O)[O-])c2)cc1` (stereo unspecified)?
G9a block: 8%; Sfp PPTase inh: 9%; HP1b chromo inh: 5%; PLK1 PBD block: -3%; JMJD2A Tudor: -19%; BAZ2B inh: -37%

What do the screens show for `O=C(Nc1ccc(Cl)cc1)NC1(C(=O)NCCCN2CCOCC2)CCCCC1`?
G9a block: -15%[12.7 µM]; Sfp PPTase inh: 2%; HP1b chromo inh: 67%; PLK1 PBD block: -17%; JMJD2A Tudor: 8%[11.4 µM]; BAZ2B inh: 3%

What do the screens show for `CO[C@@H](CCOCc1ccccc1)C[C@H]1O[C@H](C(=O)OC(C)C)C=C[C@@H]1C`?
Sfp PPTase inh: 9%

Results for Cc1cc2c(cc1C)-c1nnnn1C(N1CCCCC1)C(=O)N2 (stereo unspecified) ?
PLK1 PBD block: -9%

Results for CCN(CC)/C(=N\S(=O)(=O)c1ccc(F)cc1)c1ccccc1 ?
G9a block: 0%; Sfp PPTase inh: 19%; HP1b chromo inh: 29%; PLK1 PBD block: inconclusive; JMJD2A Tudor: -1%; BAZ2B inh: -3%

How did CCCCc1cc2c(cn1)=C(OC(=O)C1CCCC1)C(C)(OC(=O)CC)C(=O)C=2 (stereo unspecified) do in these assays?
Sfp PPTase inh: 10%

Results for COc1ccc(-c2ccc(-c3cc(=O)oc4cc(OC)c(OC)c(OC)c34)cc2)cc1OC ?
G9a block: 9%[59 µM]; Sfp PPTase inh: -15%; HP1b chromo inh: 36%; PLK1 PBD block: -13%; JMJD2A Tudor: -29%

What do the screens show for `CCc1ccc(NC(=O)C2CCN(c3cc(C)nc4c(-c5ccc(Cl)cc5)c(C)nn34)CC2)cc1`?
G9a block: -4%[59 µM]; HP1b chromo inh: 36%; JMJD2A Tudor: 3%; BAZ2B inh: -8%

How did Nn1c(SC/C=C/c2ccccc2)nnc1-c1ccncc1 do in these assays?
G9a block: 14µM*; Sfp PPTase inh: -6%; HP1b chromo inh: 20%; PLK1 PBD block: -11%; JMJD2A Tudor: inconclusive; BAZ2B inh: -7%

How did Cc1ccccc1NC(=O)CSc1nc(=O)n(CCN2CCOCC2)c2c1CCC2 do in these assays?
G9a block: -4%[59 µM]; HP1b chromo inh: 25%; JMJD2A Tudor: -8%; BAZ2B inh: -7%

How did N#Cc1nc(-c2ccccc2)oc1NCc1ccco1 do in these assays?
G9a block: inconclusive; Sfp PPTase inh: -5%; HP1b chromo inh: 16%; PLK1 PBD block: -1%; JMJD2A Tudor: -29%; BAZ2B inh: 50µM*

How did Cc1ccccc1CS(=O)(=O)c1nnc([C@H](Cc2ccccc2)NC(=O)OC(C)(C)C)o1 do in these assays?
G9a block: 40µM*; Sfp PPTase inh: 7.9µM*; HP1b chromo inh: 32%; PLK1 PBD block: 7.5µM*; JMJD2A Tudor: -12%; BAZ2B inh: 29%

What do the screens show for `NCCCNCCCCNCCCN`?
G9a block: 13µM*!; Sfp PPTase inh: inconclusive; HP1b chromo inh: 13%; PLK1 PBD block: -1%; JMJD2A Tudor: -20%

How did COCC(C)n1c(C)cc(C(=O)CSc2ncccn2)c1C (stereo unspecified) do in these assays?
G9a block: 35µM*; Sfp PPTase inh: -7%; HP1b chromo inh: 24%; PLK1 PBD block: -15%; JMJD2A Tudor: -15%; BAZ2B inh: inconclusive

How did CN(C)c1ccc(C(=S)N2CCN(c3ccc([N+](=O)[O-])cc3)CC2)cc1 do in these assays?
G9a block: 2.2µM*; Sfp PPTase inh: 3.5µM*; HP1b chromo inh: inconclusive; PLK1 PBD block: 11µM*; JMJD2A Tudor: inconclusive; BAZ2B inh: 7%

How did Brc1ccccc1-c1csnn1 do in these assays?
G9a block: 3%[59 µM]; Sfp PPTase inh: 7%; HP1b chromo inh: 62%; PLK1 PBD block: 2%; JMJD2A Tudor: 9%; BAZ2B inh: 2%
